Assay results: PubChem BioAssay AID651548 (Broad Institute, 2012)
Out of some 57,000 compounds screened, about 200 (0.35%) were called active. The full list was thinned out, with actives kept by preference. Unmarked numbers belong to inactive results.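 The calls were made as follows: active = mean inhibition of replicates at least 50% and every single replicate also reaching 50%; inconclusive = mean inhibition at least 50% but some replicate falls below 50%; inactive = mean inhibition under 50%.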

Molecular target: Histone-lysine N-methyltransferase EZH2 (Homo sapiens) (UniProt Q15910)
Sequence (Q15910 whole entry, looked up): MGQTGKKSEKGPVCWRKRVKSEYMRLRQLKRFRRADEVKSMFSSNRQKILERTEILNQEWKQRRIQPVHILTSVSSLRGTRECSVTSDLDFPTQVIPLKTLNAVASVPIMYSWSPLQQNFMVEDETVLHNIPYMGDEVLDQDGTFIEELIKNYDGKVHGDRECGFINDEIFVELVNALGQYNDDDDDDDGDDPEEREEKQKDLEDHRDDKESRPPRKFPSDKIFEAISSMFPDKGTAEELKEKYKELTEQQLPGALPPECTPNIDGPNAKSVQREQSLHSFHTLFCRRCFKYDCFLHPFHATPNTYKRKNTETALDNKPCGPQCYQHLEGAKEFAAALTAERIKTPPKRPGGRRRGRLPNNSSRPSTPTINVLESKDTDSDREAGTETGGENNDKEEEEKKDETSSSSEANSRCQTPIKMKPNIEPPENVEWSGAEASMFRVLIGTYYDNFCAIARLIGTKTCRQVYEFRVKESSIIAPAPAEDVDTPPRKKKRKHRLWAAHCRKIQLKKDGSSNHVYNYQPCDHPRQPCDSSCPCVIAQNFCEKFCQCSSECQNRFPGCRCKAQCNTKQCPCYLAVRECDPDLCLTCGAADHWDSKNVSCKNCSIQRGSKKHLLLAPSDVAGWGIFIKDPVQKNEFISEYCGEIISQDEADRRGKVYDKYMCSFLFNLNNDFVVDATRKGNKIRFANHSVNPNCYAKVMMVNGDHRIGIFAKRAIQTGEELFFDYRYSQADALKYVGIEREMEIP
Assay: inhibition of PRC2 H3K27 methylation – biochemical, DELFIA time-resolved fluorescence, single point, primary screen (AID 651548);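 also: dimethyl H3K27 on biotinylated H3 21-44 peptide detected by antibody; plate controls were median neutral control wells for no effect and median positive control wells for full effect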
Conditions: DELFIA TRF, 1 h, at 12.5 µM, stronger effect = higher value

SMILES | inhibition
CCCCCCCCCCCCCC(=O)O[C@@H]1[C@@H](C)[C@@]2(O)[C@@H](C=C(CO)C[C@]3(O)C(=O)C(C)=C[C@@H]23)[C@@H]2C(C)(C)[C@]12OC(C)=O | -10.7%
c1ccc(CCCCN2CCC(c3ccccc3)CC2)cc1 | 11.8%
CC(C)(Cc1c[nH]c2ccc(Cl)cc12)NCCOc1ccccc1OCC1CC1 | 3.93%
c1ccc2c(c1)[I+]c1ccccc1-2 | -3.64%
C[C@@H]1O[C@@H](O[C@@H]2C=C3CC[C@@H]4C(C[C@@H](O)[C@]5(C)[C@@H](c6ccc(=O)oc6)CC[C@]45O)[C@@]3(C)CC2)[C@H](O)[C@H](O)[C@H]1O[C@@H]1O[C@H](CO)[C@@H](O)[C@H](O)[C@H]1O (stereo not given in full) | 75.9% (active)
